The values that follow come from publication PMC7862700, “An all-to-all approach to the identification of sequence-specific readers for epigenetic DNA modifications on cytosine”.

Holding throughout (test): DAPPL (digital affinity profiling via proximity ligation, sequencing); 10 mM Tris-HCl pH 7.5, 50 mM NaCl, 1 mM DTT, 4% glycerol, room temperature, 30 min; GST-TFs on glutathione beads, 16-mer random dsDNA library, 0.1% formaldehyde crosslink after washing; high values mean tight binding
In test [1] the target is T1, FLI1 (Homo sapiens, UniProt Q01543 1-452).
T1 sequence: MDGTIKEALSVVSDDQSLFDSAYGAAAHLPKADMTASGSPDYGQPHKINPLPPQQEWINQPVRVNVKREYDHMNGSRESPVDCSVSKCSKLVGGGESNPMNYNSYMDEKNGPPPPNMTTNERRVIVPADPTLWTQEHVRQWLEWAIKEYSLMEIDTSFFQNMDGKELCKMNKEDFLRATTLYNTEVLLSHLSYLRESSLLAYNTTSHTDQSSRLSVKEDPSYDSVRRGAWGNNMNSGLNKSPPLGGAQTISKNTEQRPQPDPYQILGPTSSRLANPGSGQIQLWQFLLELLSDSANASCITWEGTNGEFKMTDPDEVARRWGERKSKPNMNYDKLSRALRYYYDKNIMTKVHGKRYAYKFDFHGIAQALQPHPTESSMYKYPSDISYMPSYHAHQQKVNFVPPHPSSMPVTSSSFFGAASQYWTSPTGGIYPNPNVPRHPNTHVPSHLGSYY
To be noted: protein: recombinant; tags: N-terminal GST; dsDNA, one strand shown. An outline of the steps: (§1)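 Human transcription factors fused to GST were expressed in yeast, captured on glutathione beads, given DNA barcodes and pooled with a GST-only negative control. Pools were incubated with 200 nmole of a 16-mer random double-stranded DNA library in Tris/NaCl/DTT/glycerol buffer at room temperature for 30 min. They were then washed, crosslinked with 0.1% formaldehyde, proximity-ligated (BsaI/T4 ligase, 1 h, 37 °C), PCR-amplified and sequenced on an Illumina NextSeq500. Binding signal is each 6-mer's read frequency for a factor divided by its frequency for the GST control.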

Test [2] has as its target T2, ELK1 (Homo sapiens, UniProt P19419 1-428).
T2 sequence: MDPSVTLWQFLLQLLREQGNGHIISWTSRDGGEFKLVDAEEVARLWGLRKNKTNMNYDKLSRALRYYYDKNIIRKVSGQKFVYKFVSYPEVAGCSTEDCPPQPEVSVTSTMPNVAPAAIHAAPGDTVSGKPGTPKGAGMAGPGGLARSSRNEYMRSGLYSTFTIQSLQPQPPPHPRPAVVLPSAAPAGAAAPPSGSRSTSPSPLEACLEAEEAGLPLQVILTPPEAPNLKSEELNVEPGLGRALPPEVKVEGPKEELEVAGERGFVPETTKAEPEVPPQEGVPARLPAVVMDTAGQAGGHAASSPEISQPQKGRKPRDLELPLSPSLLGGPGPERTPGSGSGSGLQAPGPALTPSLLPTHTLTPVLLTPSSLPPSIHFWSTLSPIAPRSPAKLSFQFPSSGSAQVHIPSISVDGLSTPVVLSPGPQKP
The following applies: protein: recombinant; tags: N-terminal GST; dsDNA, one strand shown. An outline of the steps:
as §1

The target in test [3] is T3, GABPA (Homo sapiens, UniProt Q06546 1-454).
T3 sequence: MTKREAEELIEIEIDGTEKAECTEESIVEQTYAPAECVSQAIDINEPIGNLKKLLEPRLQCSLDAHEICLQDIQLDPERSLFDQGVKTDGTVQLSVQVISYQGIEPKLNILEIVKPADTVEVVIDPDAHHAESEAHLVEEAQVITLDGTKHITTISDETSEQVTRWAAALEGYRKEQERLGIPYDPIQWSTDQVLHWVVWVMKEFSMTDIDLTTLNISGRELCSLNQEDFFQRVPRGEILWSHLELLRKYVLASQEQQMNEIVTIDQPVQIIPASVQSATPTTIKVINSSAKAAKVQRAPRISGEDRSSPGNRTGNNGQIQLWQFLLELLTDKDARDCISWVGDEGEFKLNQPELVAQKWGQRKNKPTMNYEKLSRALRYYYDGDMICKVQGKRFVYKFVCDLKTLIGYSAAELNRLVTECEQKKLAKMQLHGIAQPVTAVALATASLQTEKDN
The following applies: protein: recombinant; tags: N-terminal GST; dsDNA, one strand shown. The method, boiled down: as §1

The target of test [4] is T4, ERG (Homo sapiens, UniProt P11308 1-479).
T4 sequence: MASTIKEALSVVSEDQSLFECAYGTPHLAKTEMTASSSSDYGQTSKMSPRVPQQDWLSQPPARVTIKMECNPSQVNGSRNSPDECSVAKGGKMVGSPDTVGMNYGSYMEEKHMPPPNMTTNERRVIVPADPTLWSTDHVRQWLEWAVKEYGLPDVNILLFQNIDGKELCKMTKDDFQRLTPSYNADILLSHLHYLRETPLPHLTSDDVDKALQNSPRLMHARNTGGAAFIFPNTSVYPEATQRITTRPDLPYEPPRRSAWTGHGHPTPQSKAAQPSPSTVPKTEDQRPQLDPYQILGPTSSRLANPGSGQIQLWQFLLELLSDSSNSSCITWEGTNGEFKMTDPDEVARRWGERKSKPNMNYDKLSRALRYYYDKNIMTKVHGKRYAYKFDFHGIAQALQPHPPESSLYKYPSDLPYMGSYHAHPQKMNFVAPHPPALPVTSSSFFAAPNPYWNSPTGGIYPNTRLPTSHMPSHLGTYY
To be noted: protein: recombinant; tags: N-terminal GST; dsDNA, one strand shown. An outline of the steps: as §1

In test [5] the target is T5, ELK3 (Homo sapiens, UniProt P41970 1-407).
T5 sequence: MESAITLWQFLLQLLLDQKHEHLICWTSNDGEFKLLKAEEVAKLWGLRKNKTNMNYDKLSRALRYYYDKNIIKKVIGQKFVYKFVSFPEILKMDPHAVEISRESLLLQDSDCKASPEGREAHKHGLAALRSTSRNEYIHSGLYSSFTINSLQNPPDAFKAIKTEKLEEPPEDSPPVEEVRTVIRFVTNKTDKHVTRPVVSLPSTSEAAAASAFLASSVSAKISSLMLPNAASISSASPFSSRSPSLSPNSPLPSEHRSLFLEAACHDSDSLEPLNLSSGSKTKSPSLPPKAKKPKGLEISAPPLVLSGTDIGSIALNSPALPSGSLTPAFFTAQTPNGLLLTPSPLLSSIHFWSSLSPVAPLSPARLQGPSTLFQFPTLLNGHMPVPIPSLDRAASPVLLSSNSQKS
The following applies: protein: recombinant; tags: N-terminal GST; dsDNA, one strand shown. An outline of the steps: as §1

Test [6] has as its target T6, ETV3L (Homo sapiens, UniProt Q6ZN32 1-361).
T6 sequence: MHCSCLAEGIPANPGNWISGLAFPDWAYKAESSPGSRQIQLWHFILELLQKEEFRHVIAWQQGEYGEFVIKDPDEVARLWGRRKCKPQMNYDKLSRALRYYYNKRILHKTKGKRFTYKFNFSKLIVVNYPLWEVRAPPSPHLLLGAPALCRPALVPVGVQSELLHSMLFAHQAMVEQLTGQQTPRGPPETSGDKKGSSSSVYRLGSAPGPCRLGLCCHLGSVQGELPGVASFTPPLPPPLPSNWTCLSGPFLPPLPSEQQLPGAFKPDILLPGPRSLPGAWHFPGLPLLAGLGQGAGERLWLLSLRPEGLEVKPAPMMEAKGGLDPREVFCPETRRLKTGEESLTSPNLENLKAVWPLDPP
The following applies: protein: recombinant; tags: N-terminal GST; dsDNA, one strand shown. An outline of the steps:
as §1

Test [7] deals with T7, ETV7 (Homo sapiens, UniProt Q9Y603 1-341).
T7 sequence: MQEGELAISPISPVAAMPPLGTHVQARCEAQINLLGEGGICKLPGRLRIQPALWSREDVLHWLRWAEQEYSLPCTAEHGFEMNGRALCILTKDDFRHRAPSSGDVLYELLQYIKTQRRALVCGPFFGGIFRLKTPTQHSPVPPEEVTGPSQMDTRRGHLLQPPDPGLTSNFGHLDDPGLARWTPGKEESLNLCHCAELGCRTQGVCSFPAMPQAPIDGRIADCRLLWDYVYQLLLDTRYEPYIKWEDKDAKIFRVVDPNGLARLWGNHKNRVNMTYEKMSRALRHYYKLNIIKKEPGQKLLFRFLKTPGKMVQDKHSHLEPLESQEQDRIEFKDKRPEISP
The following applies: protein: recombinant; tags: N-terminal GST; dsDNA, one strand shown. An outline of the steps: as §1

Test [8] addresses T8, ETV3 (Homo sapiens, UniProt P41162-2 1-143).
T8 sequence: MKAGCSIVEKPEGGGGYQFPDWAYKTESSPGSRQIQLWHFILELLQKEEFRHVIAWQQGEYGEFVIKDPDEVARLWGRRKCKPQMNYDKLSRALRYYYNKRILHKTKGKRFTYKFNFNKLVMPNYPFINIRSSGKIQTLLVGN
To be noted: protein: recombinant; tags: N-terminal GST; dsDNA, one strand shown. The method, boiled down: as §1

Test [9] concerns the target ETV6 (Homo sapiens, UniProt P41212 1-452). To be noted: protein: recombinant; tags: N-terminal GST; dsDNA, one strand shown. An outline of the steps:
as §1

Test [10] addresses HSF1 (Homo sapiens, UniProt Q00613 1-529). The following applies: protein: recombinant; tags: N-terminal GST; chain copies: 3; dsDNA, one strand shown. The method, boiled down:
as §1

The target of test [11] is ELF1 (Homo sapiens, UniProt P32519 1-619). The following applies: protein: recombinant; tags: N-terminal GST; dsDNA, one strand shown. The method, boiled down: as §1
ELF1, sequence (P32519 whole entry): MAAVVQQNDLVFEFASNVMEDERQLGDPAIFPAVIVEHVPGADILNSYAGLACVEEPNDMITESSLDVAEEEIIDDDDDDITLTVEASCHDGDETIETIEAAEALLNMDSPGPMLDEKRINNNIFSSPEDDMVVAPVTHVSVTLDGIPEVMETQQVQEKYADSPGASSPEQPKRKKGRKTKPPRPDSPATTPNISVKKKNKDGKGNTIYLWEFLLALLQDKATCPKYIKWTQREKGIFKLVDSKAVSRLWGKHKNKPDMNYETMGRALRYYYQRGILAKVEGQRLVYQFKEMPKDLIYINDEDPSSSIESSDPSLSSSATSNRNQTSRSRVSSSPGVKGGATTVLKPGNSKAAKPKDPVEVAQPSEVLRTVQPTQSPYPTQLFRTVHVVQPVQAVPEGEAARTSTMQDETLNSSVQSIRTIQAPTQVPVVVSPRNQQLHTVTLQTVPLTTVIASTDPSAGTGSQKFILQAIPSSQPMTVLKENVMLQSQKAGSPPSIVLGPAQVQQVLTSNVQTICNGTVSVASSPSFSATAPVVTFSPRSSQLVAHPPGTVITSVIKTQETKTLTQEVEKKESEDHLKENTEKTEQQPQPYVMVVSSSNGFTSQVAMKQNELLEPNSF
The target in test [12] is SPIB (Homo sapiens, UniProt Q01892 1-262). To be noted: protein: recombinant; tags: N-terminal GST; dsDNA, one strand shown. The method, boiled down: as §1
SPIB, sequence (Q01892 whole entry): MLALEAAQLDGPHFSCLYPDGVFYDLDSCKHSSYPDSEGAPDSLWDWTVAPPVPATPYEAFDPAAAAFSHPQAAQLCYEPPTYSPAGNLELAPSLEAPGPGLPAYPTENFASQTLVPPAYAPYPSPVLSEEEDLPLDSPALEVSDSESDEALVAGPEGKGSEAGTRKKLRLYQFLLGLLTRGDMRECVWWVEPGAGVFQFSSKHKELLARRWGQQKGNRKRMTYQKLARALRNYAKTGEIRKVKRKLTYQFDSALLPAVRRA
Test [13] has as its target T9, ELF3 (Homo sapiens, UniProt P78545 1-371).
T9 sequence: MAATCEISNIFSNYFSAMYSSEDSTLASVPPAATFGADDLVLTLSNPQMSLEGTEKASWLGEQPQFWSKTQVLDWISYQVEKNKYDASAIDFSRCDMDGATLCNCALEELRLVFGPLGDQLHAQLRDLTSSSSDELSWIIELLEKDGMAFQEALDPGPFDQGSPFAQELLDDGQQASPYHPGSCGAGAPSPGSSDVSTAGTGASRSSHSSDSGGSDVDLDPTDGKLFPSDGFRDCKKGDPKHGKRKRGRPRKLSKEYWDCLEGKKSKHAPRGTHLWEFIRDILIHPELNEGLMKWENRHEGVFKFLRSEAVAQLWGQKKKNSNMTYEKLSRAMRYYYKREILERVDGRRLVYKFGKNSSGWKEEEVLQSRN
The following applies: protein: recombinant; tags: N-terminal GST; dsDNA, one strand shown. An outline of the steps: as §1

Test [14] concerns the target ETV1 (Homo sapiens, UniProt P50549 1-477). To be noted: protein: recombinant; tags: N-terminal GST; dsDNA, one strand shown. An outline of the steps: as §1
Test [15] addresses T10, ERF (Homo sapiens, UniProt P50548 1-548).
T10 sequence: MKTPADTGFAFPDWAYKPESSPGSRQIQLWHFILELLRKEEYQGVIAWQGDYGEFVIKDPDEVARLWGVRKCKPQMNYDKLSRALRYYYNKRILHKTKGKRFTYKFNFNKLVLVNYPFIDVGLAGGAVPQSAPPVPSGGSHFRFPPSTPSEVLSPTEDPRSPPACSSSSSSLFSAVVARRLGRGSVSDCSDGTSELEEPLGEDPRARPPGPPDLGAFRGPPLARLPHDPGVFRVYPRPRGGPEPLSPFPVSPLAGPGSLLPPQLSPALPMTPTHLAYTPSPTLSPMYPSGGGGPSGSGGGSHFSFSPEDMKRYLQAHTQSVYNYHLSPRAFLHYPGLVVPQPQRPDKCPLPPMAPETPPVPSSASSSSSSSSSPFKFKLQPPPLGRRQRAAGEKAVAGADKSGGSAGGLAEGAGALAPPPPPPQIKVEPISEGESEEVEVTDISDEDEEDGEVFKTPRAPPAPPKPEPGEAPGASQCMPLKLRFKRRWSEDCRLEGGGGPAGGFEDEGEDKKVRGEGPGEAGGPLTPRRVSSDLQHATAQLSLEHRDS
To be noted: protein: recombinant; tags: N-terminal GST; dsDNA, one strand shown. The method, boiled down:
as §1

ETV1, sequence (P50549 whole entry): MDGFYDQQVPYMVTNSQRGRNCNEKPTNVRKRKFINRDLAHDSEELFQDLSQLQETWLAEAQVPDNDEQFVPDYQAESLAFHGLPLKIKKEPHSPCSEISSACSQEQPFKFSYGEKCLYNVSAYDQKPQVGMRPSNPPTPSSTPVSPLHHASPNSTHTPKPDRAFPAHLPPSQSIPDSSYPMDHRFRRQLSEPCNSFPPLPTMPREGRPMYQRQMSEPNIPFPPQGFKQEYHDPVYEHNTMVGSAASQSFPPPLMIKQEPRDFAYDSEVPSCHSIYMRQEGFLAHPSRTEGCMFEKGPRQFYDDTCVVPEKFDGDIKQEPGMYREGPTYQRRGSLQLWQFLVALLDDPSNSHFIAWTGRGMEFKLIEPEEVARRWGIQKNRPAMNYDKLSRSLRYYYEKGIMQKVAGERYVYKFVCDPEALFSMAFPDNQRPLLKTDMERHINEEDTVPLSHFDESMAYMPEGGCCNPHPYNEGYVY
HSF1, sequence (Q00613 whole entry): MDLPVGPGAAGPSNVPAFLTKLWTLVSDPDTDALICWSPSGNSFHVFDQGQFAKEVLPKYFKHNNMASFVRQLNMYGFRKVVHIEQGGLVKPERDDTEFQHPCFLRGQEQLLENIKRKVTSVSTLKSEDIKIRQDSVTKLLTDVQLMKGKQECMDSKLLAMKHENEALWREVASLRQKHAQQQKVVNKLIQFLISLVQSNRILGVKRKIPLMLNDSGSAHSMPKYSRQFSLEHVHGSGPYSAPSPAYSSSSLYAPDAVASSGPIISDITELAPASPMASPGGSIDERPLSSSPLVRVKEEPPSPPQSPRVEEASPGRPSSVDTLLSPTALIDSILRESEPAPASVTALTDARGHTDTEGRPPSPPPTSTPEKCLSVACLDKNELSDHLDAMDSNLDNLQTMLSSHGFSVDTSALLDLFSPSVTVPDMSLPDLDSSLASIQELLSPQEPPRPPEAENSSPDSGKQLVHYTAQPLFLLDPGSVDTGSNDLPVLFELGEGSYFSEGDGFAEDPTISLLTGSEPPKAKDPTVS
ETV6, sequence (P41212 whole entry): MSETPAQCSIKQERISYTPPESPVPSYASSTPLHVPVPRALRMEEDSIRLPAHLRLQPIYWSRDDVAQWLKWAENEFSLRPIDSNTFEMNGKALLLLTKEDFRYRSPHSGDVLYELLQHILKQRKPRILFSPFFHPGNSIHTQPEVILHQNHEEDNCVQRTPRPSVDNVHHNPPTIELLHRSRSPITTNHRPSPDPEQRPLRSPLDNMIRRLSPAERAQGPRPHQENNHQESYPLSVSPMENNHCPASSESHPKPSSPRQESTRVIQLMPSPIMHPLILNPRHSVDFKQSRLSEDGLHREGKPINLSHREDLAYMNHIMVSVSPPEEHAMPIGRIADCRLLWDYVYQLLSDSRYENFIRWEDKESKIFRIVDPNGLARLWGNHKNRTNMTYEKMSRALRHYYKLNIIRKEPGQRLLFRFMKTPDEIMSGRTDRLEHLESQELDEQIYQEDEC

Take CCGGTG: the binding signal in [1] is 1.04 fold enrichment (6-mer frequency, TF over GST control); in test [2], 1.09 fold enrichment (6-mer frequency, TF over GST control); in [3] it was 1.08 fold enrichment (6-mer frequency, TF over GST control); in test [4], 1.19 fold enrichment (6-mer frequency, TF over GST control); in test [5] it was 1.08 fold enrichment (6-mer frequency, TF over GST control); in test [6], 1.01 fold enrichment (6-mer frequency, TF over GST control). Further, the binding signal in test [7] is 1.04 fold enrichment (6-mer frequency, TF over GST control); in test [8], 1.08 fold enrichment (6-mer frequency, TF over GST control); in test [9], 1.02 fold enrichment (6-mer frequency, TF over GST control).
For TCCGAG, the binding signal in [10] was 1.03 fold enrichment (6-mer frequency, TF over GST control).
As to GGATGG, the binding signal in test [1] is 1.02 fold enrichment (6-mer frequency, TF over GST control); in test [11], 1.05 fold enrichment (6-mer frequency, TF over GST control); in test [12], 1.03 fold enrichment (6-mer frequency, TF over GST control); in [13] it was 1.13 fold enrichment (6-mer frequency, TF over GST control); in [14], 1.13 fold enrichment (6-mer frequency, TF over GST control); in test [15], 1.05 fold enrichment (6-mer frequency, TF over GST control). For the same sequence, the binding signal in [6] was 1.08 fold enrichment (6-mer frequency, TF over GST control); in [7], 1.06 fold enrichment (6-mer frequency, TF over GST control).
